Data reported in PubChem BioAssay AID463173 (ICCB-Longwood Screening Facility, Harvard Medical School, 2010).
About 4,300 (8.3%) of roughly 52,000 compounds were called active. Cut-off read from the data, not from the text of the source: active = survival mostly below about 52% (no sharp cut-off); inactive = mostly above about 56%. For the sample, actives were picked, then their nearest neighbours and some compounds at random.

test system: DeltatarO mutant; assay: growth inhibition of S. aureus wild type versus tarO mutant, primary screen, teichoic acid synthesis inhibitors, RN4220, OD600 (AID 463173); settings: OD600, 18 h, stronger effect = lower value, screened at 18.75 µg/mL (by protocol)

SMILES	survival
CC(=O)c1ccc(NS(=O)(=O)c2cccc(S(=O)(=O)c3ccc(Cl)cc3)c2)cc1	124% (inactive)
CC1(NS(C)(=O)=O)CC=CC1	115% (inactive)
COc1ccc2nc(SCC(O)c3cccc(Br)c3)[nH]c2c1 (stereo not drawn)	76% (inactive)
Cn1c(SCC(=O)N2c3ccccc3Sc3ccccc32)nnc1-c1ccco1	77% (inactive)
COc1ccc(/C=C/C(=O)Nc2sc3c(c2C(N)=O)CCCC3)cc1	58% (inactive)
CC1CCCCN1CCCNC(=O)c1sc2ncccc2c1-n1cccc1 (stereo not drawn)	25% (active)
Cc1cc(C)nc(NC(N)=NC(C)c2ccccc2)n1 (stereo not drawn)	20% (active)
COc1cc(Cn2c(=O)sc3ccccc32)ccc1OC(C)C	40% (active)
COc1ccccc1CNC(=O)c1cc(S(=O)(=O)N2CCCC(C)C2)cn1C (stereo not drawn)	93% (inactive)
CC1CCc2c(sc(NC(=O)COc3ccccc3C(C)(C)C)c2C#N)C1 (stereo not drawn)	67% (inactive)
O=C(Cc1ccc(F)cc1)Nc1nnc2n1CCS2	52% (active)
Cc1cccc(CC(=O)NC2CC(=O)N(c3ccccc3)C2)c1 (stereo not drawn)	-5% (active)
O=C(Nc1cccnc1)c1cccc(C(=O)Nc2cccnc2)c1	79% (inactive)
COc1ccc(CNc2oc(-c3ccc(COc4ccccc4C)o3)nc2C#N)cc1	50% (inactive)
O=S1(=O)N=C(SCCO)c2ccccc21	85% (inactive)
COc1ccc(-c2noc(C3CC(=O)N(c4ccc5c(c4)OCCO5)C3)n2)c(OC)c1 (stereo not drawn)	98% (inactive)
CCOC(=O)COc1ccc([N+](=O)[O-])cc1-c1ccnc2cc(-c3ccc(Cl)cc3)nn12	89% (inactive)
O=C(NC1CC1)c1ccc(Cn2c(SCc3ccc(F)cc3)nc3cccnc32)cc1	78% (inactive)
CCC(Oc1ccccc1)C(=O)Nc1ccc2oc(-c3ccc(OC)cc3)nc2c1 (stereo not drawn)	111% (inactive)
O=C(CSc1ccccn1)Nc1cccc(F)c1	85% (inactive)
CCCn1c(=O)c2sccc2n2c(CCCC(=O)Nc3ccc(Oc4ccc(Cl)cc4)cc3)nnc12	98% (inactive)
Cc1ccc(NC(=O)CSc2nc3n[nH]c(C)c3c(=N)n2-c2ccccc2C)cc1C	77% (inactive)
COC(=O)c1ccc(Cn2nc(-c3ccc(C)cc3)ccc2=O)cc1	133% (inactive)
O=C(Nc1nnc(S(=O)(=O)N2CCCC2)s1)c1ccc(F)cc1	111% (inactive)

SMILES	survival
Cc1ccc2c(c1)c(=O)c1ccccc1n2CCCC(=O)Nc1ccc(Cl)cc1C	45% (active)
CCCCCCOc1ccc(-c2nc3ccc(Br)cc3c(=O)o2)cc1	83% (inactive)
CN(C)c1ccc(CNC(=O)C2CCCN(S(=O)(=O)c3ccc4c(ccn4C)c3)C2)cc1 (stereo not drawn)	83% (inactive)
Cn1nccc1C(=O)NCc1ccc2c(c1)CCN2C(=O)c1ccc(F)cc1	65% (inactive)
CCOC(=O)N1CCN(Cc2nc3cc([N+](=O)[O-])ccc3n2C(C)C)CC1	92% (inactive)
COc1ccc(C2CC(=O)c3cnc4c(-c5ccc(F)cc5)c(C)nn4c3C2)cc1OC (stereo not drawn)	80% (inactive)
Cc1ccc(C(=O)OCc2cc(=O)n3nc(-c4cccs4)sc3n2)cc1	95% (inactive)
CCCOc1ccc(C2c3c(oc4ccccc4c3=O)C(=O)N2c2nc(C)c(C(=O)OCC)s2)cc1 (stereo not drawn)	60% (inactive)
COc1ccc(CNS(=O)(=O)c2ccc(C(=O)N(C)C)s2)cc1	66% (inactive)
CCc1ccc(C(c2ccccc2)c2c(C)[nH]c3ccccc23)s1 (stereo not drawn)	25% (active)
Clc1ncnc2sc3c(c12)CCCC3	86% (inactive)
Cc1ccc(C)c(NC(=O)c2cnc(N3CCCC3)nc2C)c1	94% (inactive)
Cc1ccc(NC(=O)N2CCN(c3cc(-c4noc(C)n4)ccc3C)CC2)c(C)c1	88% (inactive)
CCOC(=O)c1cc2c(=O)n3ccccc3nc2n(CCCOC)c1=NC(=O)c1cc2ccccc2o1	65% (inactive)
Nc1ccc(N2CCOCC2)cc1C(F)(F)F	80% (inactive)
Cc1ccc(-n2nc(CO)c(C(=O)NCC(c3ccccc3)c3ccccc3)n2)cc1	90% (inactive)
Oc1ccc(NCc2ccccc2OCc2ccccc2Cl)cc1	52% (active)
Oc1c(Br)cc(Br)cc1-c1nc2ccccc2s1	126% (inactive)
CCCCCn1c(CCCNC(=O)c2ccc(Cl)cc2)nc2ccccc21	85% (inactive)
CC(C)c1nc2ccc(C(=O)NCc3ccc(F)cc3)cc2o1	78% (inactive)
O=C(/C=C\c1ccc2c(c1)OCO2)NC1CC(=O)N(c2ccccc2)C1 (stereo not drawn)	134% (inactive)
CC1CCC(NC(=O)c2ccc3c(c2)N(Cc2cccc(Cl)c2)C(=O)c2ccccc2S3=O)CC1 (stereo not drawn)	25% (active)
Cc1cc2c(n1-c1ccc(C(=O)NCc3cccc(Br)c3)cc1)CCC(C)C2 (stereo not drawn)	125% (inactive)
Cc1ccc(Cn2cccc(NC(=O)c3ccncc3)c2=O)cc1	101% (inactive)

SMILES	survival
CCc1ccc(C2Sc3ccccc3NC3=C2C(=O)c2ccccc23)cc1 (stereo not drawn)	104% (inactive)
COc1cccc(-n2c(SCC(=O)Nc3cccc(Cl)c3)nc3c(oc4ccccc43)c2=O)c1	85% (inactive)
COc1ccc(NC(=O)c2ccco2)cc1NC(=O)COc1ccc(Cl)cc1C	57% (inactive)
CCC(C)(C)C(=O)Nc1ccc(Cl)cc1	93% (inactive)
CC1CCN(S(=O)(=O)c2ccc3c(c2)N(CC(=O)NCCCN2CCCC(C)C2)C(=O)CS3)CC1 (stereo not drawn)	75% (inactive)
CCOC(=O)c1c(-c2ccccc2)oc2ccc(OCc3cccc(Br)c3)cc12	38% (active)
CCC1CCCCN1C(=O)Cn1c(=O)n(-c2ccccc2C(F)(F)F)c(=O)c2c(C)c(C(=O)N(C)C)sc21 (stereo not drawn)	80% (inactive)
COc1ccc2c(c1)c1c(c(=O)n(Cc3ccccc3)c(=O)n1CC(=O)Nc1ccc(C)cc1C)n2C	-2% (active)
O=[N+]([O-])c1cc(-c2nc(-c3ccccc3)no2)ccc1NC1CCCCC1	75% (inactive)
Cc1ccc(OCCSc2nc3ccccc3n2CC(=O)N2CCOCC2)cc1	96% (inactive)
O=C1N(Cc2ccccc2)c2ccc(Cl)cc2C1(O)c1c[nH]c2ccccc12 (stereo not drawn)	66% (inactive)
Cc1cccc(N2CCN(C(=O)c3cnn(-c4ccc(F)cc4F)c3C3CCN(C(=O)OC(C)(C)C)CC3)CC2)c1C	82% (inactive)
COc1ccc(S(=O)(=O)N(CCc2ccccc2)CC(=O)Nc2cc(C)cc(C)c2)cc1OC	54% (inactive)
CCOC(=O)c1nnn(C(CC)C(=O)Nc2ccc(F)cc2)c1C(=O)OCC (stereo not drawn)	119% (inactive)
COc1cccc(NC(=O)c2nnn(Cc3ccc(OC)c(Br)c3)c2N)c1	57% (inactive)
CCOC(=O)c1noc2ncnc(N3CCC(C)CC3)c12	75% (inactive)
COc1cccc(-n2c(=O)c3c(C)c(C)sc3n(CC(=O)NCCc3ccc(OC)c(OC)c3)c2=O)c1	94% (inactive)
Cc1ccc(NC(=O)Cn2cc(C(=O)C3CCCCC3)c3ccccc32)c(C)c1	78% (inactive)
CCCCSc1nnc2c(n1)OC(c1ccc(C)s1)Nc1ccccc1-2 (stereo not drawn)	41% (active)
C=CCC(NCc1ccco1)c1ccccc1 (stereo not drawn)	69% (inactive)
O=c1c2c(nc3n1CCCS3)-c1ccccc1CC21CCCC1	73% (inactive)
CN(C)c1ccc(-c2nc3ccccn3c2Nc2ccc3c(c2)OCCO3)cc1	81% (inactive)
COc1ccc(C2=NS(=O)(=O)N(C)C(C(=O)Nc3ccc(OC(F)(F)F)cc3)=C2)cc1	48% (active)
Cc1ccc(CNC(=O)Cn2c(=O)n(-c3ccc(C)c(F)c3)c(=O)c3sc4ccccc4c32)cc1	75% (inactive)

SMILES	survival
CC1=C(c2ccc(C)cc2)S(=O)(=O)NC1=NCCCN1CCN(c2ccccc2F)CC1	74% (inactive)
CCOC(=O)c1c(NC(=O)c2ccccc2OCC)sc2c1CCC(CC)C2 (stereo not drawn)	-2% (active)
C=CCN(C(=O)c1ccc2c(c1)nnn2C)c1ccccc1	97% (inactive)
Cc1cccc(N2CCN(C(=O)C3CCN(S(=O)(=O)c4cn(C)cn4)CC3)CC2)c1C	92% (inactive)
CCOC(=O)c1cc2c(=O)n3ccccc3nc2n(C(C)C)c1=NC(=O)C(C)(C)Oc1ccc(Cl)cc1	57% (inactive)
CCn1c2ccccc2c2cc(NC(=O)COC)ccc21	43% (active)
CC(C)c1ccc(OC(=O)c2cc(-c3ccc(Cl)cc3)on2)cc1	98% (inactive)
CC1CCN(S(=O)(=O)c2cc3c4c(c2)CC(=O)N4CCC3)CC1	102% (inactive)
Cc1ccc(CCNC(=O)c2ccc3c(c2)N(Cc2ccccc2F)C(=O)c2ccccc2S3=O)cc1 (stereo not drawn)	69% (inactive)
O=C(C1CC(c2ccccc2O)=NO1)N1CCCC1 (stereo not drawn)	91% (inactive)
CCOc1ccccc1NC(=O)C1CCN(S(=O)(=O)c2cc(Br)cc3c2N(C(C)=O)CC3)CC1	69% (inactive)
N#C/C(=C/c1ccc(-c2ccc(Cl)c(C(=O)O)c2)o1)C(=O)NC1CCCC1	96% (inactive)
COc1ccc(CNC(=O)c2cc3c(=O)n(C)c4ccccc4c3n2C)c(OC)c1	50% (inactive)
Cc1ccc2c(=O)cc(C(=O)Nc3c(C(=O)c4ccccc4)oc4ccccc34)oc2c1C	82% (inactive)
CCOC(=O)c1cnc2ccc(OC(F)(F)F)cc2c1Nc1ccccc1C(=O)O	37% (active)
COc1ccc(-c2nc3ccccc3s2)cc1NC(=O)c1ccc(F)cc1	137% (inactive)
COC(=O)c1cc2sc(C)cc2n1Cc1nc(-c2ccc(C)cc2)oc1C	109% (inactive)
CC(C)c1ncc(C(O)c2cccc3ccccc23)n1C (stereo not drawn)	56% (active)
O=C(Cc1ccccc1)Nc1sc2c(c1C(=O)Nc1ccccc1Cl)CCC2	34% (active)
Cc1cc(NC(=O)c2cccn2-c2nnc(N3CCCCC3)s2)ccc1Br	117% (inactive)
COc1ccccc1Nc1nc2ccc(Cl)cc2nc1-n1nc(C)cc1C	133% (inactive)
